Compound activity as filed in PubChem.
Most compounds without a hit are left out; they make up all but 1.8% or so of the library.
HTR2A ag = mouse Htr2a agonists via beta-arrestin recruitment, primary screen, cell-based, luminescence; 5-hydroxytryptamine receptor 2A (Mus musculus), P35363; CHO-K1 mHTR2A beta-arrestin complementation; percent of 30 µM serotonin response; activation, % at 7.6 µM; hit rate 0.66% among 360,000;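 active = activation above a run cutoff, the mean activation of all tested compounds plus 3 SD, cut at about 14% in these data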;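 note: 0% = plate median of compound wells and 100% = 30 µM serotonin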
MsrA act = bovine MsrA enzyme activators, primary screen, biochemical, absorbance, HTS; Methionine sulfoxide reductase A (Bos taurus); purified bovine MsrA, absorbance read-out; activation, % at 10.6 µM; hit rate 0.3% among 360,000; AID 602163, 2012; in the data active = activation above about 7.5%;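 note: 0% = vehicle and 100% = reference activator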
MsrA inhibitor = bovine MsrA enzyme inhibitors, primary screen, biochemical, absorbance, HTS | Methionine sulfoxide reductase A (Bos taurus) | purified bovine MsrA, absorbance read-out | inhibition, % at 15.5 µM | hit rate 0.75% among 360,000 | AID 651718, 2012;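 note: 0% = vehicle wells with enzyme and 100% = reference inhibitor wells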
GC-A act = GC-A stimulated cGMP production enhancers – HEK293 GC-A cells, cGMP TR-FRET, EC30 ANP, primary screen; Atrial natriuretic peptide receptor 1 (Homo sapiens), P16066; 0% at EC30 ANP, 100% saturating ANP; activation, % at 10 µM; hit rate 0.14% among 370,000; AID 1671463, 2021; in the data active = activation above about 40%
NPR2 activator = human GC-B receptor activators, primary screen, HEK293 GC-B cells, cGMP TR-FRET, EC30 CNP | Atrial natriuretic peptide receptor 2 (Homo sapiens), P20594 | hit rate 0.11% among 370,000 | activation, % at 10 µM | 0% at EC30 CNP, 100% saturating CNP;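 active = activation at 10 µM reaching about 35% in either raw or pattern-adjusted values, limit read from the data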
MsrA inh confirm = bovine MsrA inhibitors, retest, confirmation, biochemical, absorbance, HTS | shares compounds with MsrA inhibitor | hit rate 41% among 2,300 | inhibition, % at 15.5 µM | purified bovine MsrA, absorbance read-out | AID 651822, 2012;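 note: coupled to thioredoxin reductase with NADPH and selenocystamine and DMSO as substrate; 0% = vehicle only and 100% = full effect of reference inhibitor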
* marks the source's active call; other numbers are inactive results; x = not tested or not shown. Cut-off read from the data, not from the text of the source, unless noted: active = inhibition above about 4.5%; inactive = the rest.

SMILES	HTR2A ag	MsrA act	MsrA inhibitor	GC-A act	NPR2 activator	MsrA inh confirm
CCn1cc(/C=C(\NC(=O)c2ccc(OC)c(OC)c2)C(=O)NCCCO)c2ccccc21	1	-3	5.8*	1	-7	4
CN(C)c1ccc(/C=N/NC(=O)c2ccccc2Cl)cc1	-3	-3	6.3*	-4	-3	5.0*
CCCNC1=C(N(C(C)=O)c2cccc(F)c2)C(=O)c2ccccc2C1=O	2	-9	22*	1	-2	5.0*
O=C(NCCN1CCN(c2cccc(Cl)c2)CC1)C1CCCN(S(=O)(=O)c2cnc[nH]2)C1 (stereo not given)	14	4	1	2	2	x
Cc1ccc(NC(=O)c2cc(S(=O)(=O)N3CCCCC3)ccc2N2CCOCC2)cc1S(=O)(=O)N(C)C	-4	-1	1	-6	2	x
O=C(NCCN1C(=O)S/C(=C\c2ccccc2Cl)C1=O)C1=COCCO1	-5	-2	-1	2	0	x
O=C(c1ccc([N+](=O)[O-])o1)N1CCc2ccccc2C1	-6	3	2	0	3	x
CN(C)S(=O)(=O)c1cc(NC(=O)CN2CCN(c3ccc(O)cc3)CC2)ccc1Cl	-6	-7	-1	0	4	x
COc1ccc(-c2cc(C(=O)N/N=C/c3ccc4c(c3)OCO4)c3ccccc3n2)c(OC)c1	0	-3	5.8*	15	7	4
COC(=O)C12C=C3CC(c4ccc(OC)cc4)=C3C(=O)N1Cc1[nH]c3ccccc3c1C2 (stereo not given)	x	x	x	1	6	x
CC1(C)CC(NCc2ccccc2)=CC(=S)N1	-5	1	x	x	x	x
CCOC(=O)c1nnn(CC(=O)N2N=C(c3ccccc3)CC2c2ccccc2)c1C(=O)OCC (stereo not given)	-4	2	0	0	-8	x
CCN1CCCCC(NC(=O)c2ccc(F)cc2)C1=O (stereo not given)	x	x	x	10	11	x
COc1ccccc1-c1cc(C(=O)N2CCOCC2)no1	4	-2	0	-1	0	x
CCOc1ccc2oc(C(=O)OCC(=O)N3CCCC(C)C3)c(C)c2c1 (stereo not given)	3	-11	3	1	1	x
CCOC(=O)c1csc(NC(=O)C2CCCN(S(=O)(=O)c3ccc(C)cc3)C2)n1 (stereo not given)	x	x	x	-2	-3	x
CC1Cc2ccccc2N1C1=NS(=O)(=O)c2ccccc21 (stereo not given)	-9	-1	2	-3	5	x
CCOC(=O)Cn1cc(CN2C(C(=O)OC)CN(Cc3ccc(OC)cc3)CCS2(=O)=O)nn1 (stereo not given)	x	x	x	0	-5	x
NC(=O)c1ccsc1NC(=O)COC(=O)C1CC2CCCC(C1)C2=O (stereo not given)	2	-3	1	2	2	x
COc1ccc2c(c1)C[C@@H](CON1C(C)(C)CCCC1(C)C)N2S(=O)(=O)c1ccc(C)cc1	x	x	x	2	-3	x
CC(=O)N1c2ccccc2NC2=C(C(=O)CCC2)C1c1ccco1 (stereo not given)	0	-17	4.9*	-1	6	3
CCSc1nsc(NC(=O)Nc2ccccc2F)n1	-1	-1	-1	7	7	x
O=[N+]([O-])c1ccc(C2CCCC/C2=N/OCc2ccccc2F)c([N+](=O)[O-])c1 (stereo not given)	-3	-3	9.2*	-10	-5	6.9*
COc1ccc(-c2nnc(SCC(=O)Nc3ccc4cn[nH]c4c3)n2Cc2ccco2)cc1	x	x	x	-1	-4	x
COc1cc(OC)c(/C=N/NC(N)=S)cc1Br	10	-3	5.3*	-8	-5	4
SMILES	HTR2A ag	MsrA act	MsrA inhibitor	GC-A act	NPR2 activator	MsrA inh confirm
CCOc1cc(/C=N/N=C/c2ccc(O)c(OCC)c2)ccc1O	-1	-1	6.4*	-3	-2	4
CCCCOc1ccc(-c2csc(N)n2)cc1[N+](=O)[O-]	-4	-5	9.4*	-5	-3	4
CN(CC(=O)Nc1ccc(N2CCOCC2)cc1)C(=O)Cc1ccccc1	2	-2	5.3*	-2	-1	0
Cc1cccc(/C=N\Nc2cn[nH]c(=O)c2Cl)c1	2	-4	8.1*	0	-3	5.0*
COc1ccccc1NS(=O)(=O)c1cc(-c2cnc(C3CC3)o2)ccc1C	-10	-4	0	2	3	x
O=c1nccc(N/N=C/c2cccc(O)c2)[nH]1	3	-1	6.8*	4	-4	4
COc1ccc(N=C2CC(C)(C)CC(=O)/C2=C(/O)c2ccccc2)cc1	4	-2	4.9*	-2	3	1
C#CCNC(=O)C[C@H]1C(=O)N(Cc2ccc(OC)cc2)C2=CCCCC[C@@]21C(=O)OC	x	x	x	1	-1	x
O=c1[nH]ncc(N/N=C\c2ccncc2)c1Cl	3	-5	9.6*	-3	-2	6.0*
CCC(C)NC(=O)c1cc2cc3ccc(OC)cc3nc2o1 (stereo not given)	7	-5	5.0*	3	-9	5
C[C@H]1C(=O)N(c2ccccc2)[C@@H]1c1ccccc1	-4	-2	0	0	-2	x
CO[C@H]([C@H](C)/C=C/N(C)C=O)[C@@H](C)C(O)CC[C@H](C)[C@H](O)[C@H](C)[C@H]1OC(=O)/C=C/C(C)=C/C[C@H](O)C[C@@H]2C=CC[C@@H](C[C@H](OC)[C@@]3(CO3)[C@@H](OC)C[C@@H](OC)[C@@H]1C)O2 (stereo not given in full)	x	x	x	-31	-25	x
N#Cc1cc([N+](=O)[O-])cnc1NCC(O)CO (stereo not given)	-3	-4	5.4*	3	0	5
O=C(O)CC1SC(N/N=C/c2ccc(Br)cc2)NC1=O (stereo not given)	0	-6	4.9*	-1	1	2
Cc1cccc(C(=O)Nc2nc3ncccn3c2-c2ccccc2)c1	x	x	x	1	-4	x
CC1Cc2ccccc2N1C1=CC(=O)CCC1 (stereo not given)	5	-4	5.5*	2	2	5.4*
CN1/C(=C/C=N/n2cnnc2)C(C)(C)c2ccccc21	-1	-6	4.8*	2	2	4
COc1ccc(C(=O)N=c2sccn2C)cc1	-4	-3	5.8*	3	1	4
CC(=O)CC[C@H]1CC[C@]2(CCCN(C(=O)C3CCCC3)C2)O1	x	x	x	-4	-4	x
CCC(=O)N1c2ccccc2NC2=C(C(=O)CCC2)C1c1cccnc1 (stereo not given)	0	-5	4.8*	6	9	3
Cc1cc(-c2n[nH]c(=S)n2/N=C/C=C/c2ccco2)n[nH]1	-1	2	1	1	4	x
COc1cccc(C2CC(=O)Nc3c2c(=O)n(C)c(=O)n3C)c1OC (stereo not given)	2	-2	2	1	1	x
O=C(O)CSc1nc2sc3c(c2c(=O)n1-c1ccccc1)CCC3	-1	-5	5.0*	0	4	1
